Compound activity from PubChem.
Pf Dd2 inh – qHTS Primary assay for Inhibitors of Plasmodium falciparum Dd2 growth in vitro | P. falciparum Dd2 growth, SYBR Green, 72 h | 120,000 tested, 4.3% active | Potency, µM (series often up to 28.9 µM), usual class: inhibitors; active = well fitted inhibition curve with a large enough effect; also: nearly all actives have a fitted effect of over 65% in size
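Infected erythrocytes (Dd2, 0.3% parasitemia, 2.5% hematocrit final) are added to compound in RPMI-1640/Albumax II medium, grown 72 h at 37C in low oxygen, then lysed with saponin/Triton-X containing SYBR Green and read by fluorescence.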
Numbers stand for hits; n = inactive. Shown is part of a subset that was picked to be rich in hits.

SMILES	Pf Dd2 inh
Cc1cnc(C2CCN(C(=O)NC(C)C)C2)n1C(C)C (stereo not given)	n
Cc1cc(=O)n(CC(=O)Nc2ccc(C)c(Cl)c2)c(N2CCC(C)CC2)n1	n
Cc1cccc(C(=O)N2CCCCCCNC(=O)[C@@H]3CCCC[C@@H]32)c1	n
COc1ccccc1NC(=O)N1CCC(N(C(=O)C2CC2)C2CCOCC2)CC1	4.5µM
Cc1ncc2n1C(=O)N(C1CCN(CC3CC3)CC1)C2	n
CCOc1ccc(C(=O)Nc2cc3c(cc2N2CCCC2)n(C)c(=O)c(=O)n3C)cc1OCC	n
COc1cccc(CN2CCCC(Cc3ncc(C)n3Cc3ccccc3)C2)c1 (stereo not given)	n
CCCCCCNc1ncnc2c1sc1nc(N3CCOCC3)c3c(c12)CCCC3	8.9µM
O=C1CCN(C(=O)Nc2ccccc2)CCCCCCN1	n
Fc1ccc(Cc2nc3nccc(-c4ccsc4)n3n2)cc1	n
Cc1ccc(NC(=O)CN2C(=O)NC3(CCCCC3)C2=O)c(C)c1	n
COc1ccccc1NC(=O)c1cc2ccc3cccnc3c2[nH]1	n
CCCCCOc1ccccc1Cn1c(=O)oc2ccc(C)cc21	n
COc1cc(OC)c(NC(=O)N2CCc3cc(OC)c(OC)cc3C2CC(=O)O)cc1Cl (stereo not given)	n
COc1ccc(OC)c(-c2cnc3[nH]cc(CC(=O)NCc4cccnc4)c3c2)c1	n
COc1ccc(-c2cc([C@H]3CN4CC[C@H]3C[C@@H]4COC(=O)NC(C)C)n(C)n2)cc1OC	n
Cc1noc(C)c1Cn1cnc(-c2ccccc2)c1-c1ccc(CO)o1	n
CCCn1c(C)cnc1CC1CCN(C(=O)c2ccc(OC)cc2OC)CC1	n
CN(C)CC(=O)N1Cc2ccccc2CC2(CCCN(C)C2)C1 (stereo not given)	n
NC(=O)[C@@H](Cc1c[nH]c2ccccc12)NC(=O)[C@@H]1CN(C(=O)Nc2ccccc2)CCN1C(=O)C1CCCCC1	n
CCCn1c(C)cnc1CC1CCN(C(=O)C2CC2)C1 (stereo not given)	n
CN(C(=O)c1ccc2nc(-c3ccc(F)cc3)cn2c1)C1CCOCC1	n
O=C(O)C1(n2cnc3ccccc32)CCN(c2nc3ccccc3s2)CC1	n
CCC(CC)c1cc([C@H]2CN3CC[C@H]2C[C@@H]3CNS(=O)(=O)c2cccs2)nc(-c2ccncc2)n1	1.1µM
CCCc1nc2sc3c(N4CCCCC4)ncnc3c2c2c1CCCC2	n
SMILES	Pf Dd2 inh
CCOC(=O)C1CCN(C(=O)c2cc3ccc4cccnc4c3[nH]2)CC1	n
COc1cccc(CNC(=O)CN2CCCN(Cc3ccccc3)S2(=O)=O)c1	n
CCn1nc(-c2cccc(-c3ccnn3C)c2)nc1N(C)C	n
COc1cc2c(cc1OC)C(CNC(=O)c1ccccc1C)N(C(=O)Nc1cccc(C)c1)CC2 (stereo not given)	n
COc1cccc(-c2noc(CC3CCN(C(=O)c4ccccc4C)CC3)n2)c1	n
CN1CC(=O)N(C2CCCNC2)Cc2c1ncnc2N1CCN(CC2CCCCC2)CC1 (stereo not given)	n
CCOc1ccc(CN(C)C2CCOc3ccccc32)cc1 (stereo not given)	n
CCCCN(C)C(=O)CN1C(=O)NC2(CCOCC2)C1=O	n
CCC(CC)c1cc([C@H]2CN3CC[C@H]2C[C@@H]3CNC(=O)Cc2cccs2)nc(-c2ccncc2)n1	0.71µM
O=C(COc1ccc(-c2nnc3n2CCCC3)cc1)Nc1ccccc1	7.94µM
COc1cc(Cl)ccc1C(=O)NC1CCN(c2cc(C(F)(F)F)nc(C)n2)CC1	5.01µM
Clc1ccc2nc(N3CCC(NCCc4cccnc4)CC3)sc2c1	11.2µM
O=C(c1ccccc1)N1CCC(N(C(=O)C2CC2)C2CCOCC2)CC1	n
COc1cccc(-c2ccc(-c3nc(C4CCOC4)no3)o2)c1 (stereo not given)	n
COc1ccc(S(=O)(=O)NC[C@@H]2C=C(C)[C@H](CC(=O)NCc3ccc(C#N)cc3)C[C@H]2C(C)C)cc1	n
O=C1CC(c2cn[nH]c2C(=O)O)c2c(n[nH]c2-c2cccs2)N1 (stereo not given)	n
CCC(CC)c1cc([C@H]2CN3CC[C@H]2C[C@@H]3CNC(=O)c2ccc(N(C)C)cc2)nc(-c2ccncc2)n1	n
COCc1noc([C@@H]2CC(F)(F)CN2C(=O)c2cc(C)[nH]n2)n1	n
O=C1CC(c2noc(Cc3c(F)cccc3Cl)n2)CN1C1CCCCC1 (stereo not given)	n
CCOCCn1c(=O)n(CCN2C[C@H]3CC[C@H]2C3)c2cc(C(=O)O)cnc21	n
COc1ccc(C(=O)NCC2c3cc(OC)c(OC)cc3CCN2C(=O)Nc2ccccc2F)cc1 (stereo not given)	n
